High-throughput results from PubChem.
ERK EGF inh – qHTS Assay for Inhibitors of the ERK Signaling Pathway using a Homogeneous Screening Assay; Stimulation with EGF. HEK293-V1b, EGF-stimulated phospho-ERK AlphaScreen. Potency, µM (highest dose often 11.5 µM), without a hit: top-dose activity change, negative = inhibition, actives largely listed as inhibitors. 0.41% of 130,000 active. AID 1454, 2008; active means well fitted inhibition curve with a large enough effect;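 further: plate controls were stimulated vehicle wells for no effect and unstimulated vehicle basal for full effect; nearly all actives have a fitted effect of over 55% in size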
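Homogeneous cell-based phospho-ERK assay: HEK293/V1b cells in 1% FBS, compound 30 min then EGF 5 min, AlphaScreen luminescence. Activity normalized between DMSO and 25 nM EGF controls; AC50 from Hill modelling.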
The depositor's hits bear a star; ! = a repeat was not active; [ ] = remark or other dose. Only a selection was taken, and hits are over-represented in it overall. Potency means the concentration at half of the fitted maximal effect.

SMILES	ERK EGF inh
COCCN1C(=O)N[C@@H](c2cccc(C(F)(F)F)c2)C(C(C)=O)=C1C	-1%
Cc1ccc2nc(-c3ccccc3)c(-c3ccccc3)nc2c1	-10%
COC(=O)[C@@]1(Cc2ccc(OC)cc2)[C@@H]2[C@@H](CC(=O)[C@H]2CC(=O)C(=O)N(C)C)CN1C(=O)c1ccccc1	-2%
O=C(/C=C/c1cccc([N+](=O)[O-])c1)Nc1cc(C(=O)O)cc(C(=O)O)c1	3%
COC(=O)c1nnc(N[C@@H](Cc2c[nH]c3ccccc23)C(=O)OC)nc1C(=O)OC	-3%
Cc1ccc(N2CCOCC2)c2c1C(=O)c1ccccc1C2=O	17%
CC(C)(C)NC[C@H](O)COc1cccc2c1C[C@@H](O)[C@@H](O)C2	-15%[25.7 µM]
CCC(=O)/C=C1/Sc2ccc(OC)cc2N1CCO	14%
C=CS(=O)(=O)c1ccc(Oc2ccc(S(=O)(=O)C=C)cc2)cc1	13µM*
Cc1ccc2c(CN3CCOCC3)cc(=O)oc2c1	-1%[57.5 µM]
O=C(Nc1cccc(Cl)c1)c1cc(N=Nc2ccc([N+](=O)[O-])cc2Cl)ccc1O	14µM*
CCOC(=O)C1CSC(Cc2ccc(OCc3ccc([N+](=O)[O-])cc3)cc2)N1 (centres undefined)	0%
C=C[C@H]1CCC=C2C(=O)CCC[C@@H]21	-6%
COc1cc2ncnc(NCc3ccco3)c2cc1OC	22µM*
COc1cccc(-c2cc(=O)c3ccccc3o2)c1N	5µM*!
COc1ccc(CNc2nc(-c3ccccc3OC)nc3ccccc23)c(OC)c1	30%
Cc1ccc(Nc2nc3ccccc3nc2Nc2c(C)n(C)n(-c3ccccc3)c2=O)cc1	8%
C[C@H]1CC2[C@@H]3CCC4=CC(=O)C=C[C@]4(C)[C@@]3(F)[C@@H](O)C[C@]2(C)[C@@]1(O)C(=O)CO (some centres undefined)	3%
COc1ccc([C@H]2c3cc(OC)c(OC)cc3C[C@@H](C)[C@@H]2C)cc1OC	-6%
O=C(/C=C/c1ccco1)Nc1nc(-c2ccc(F)c(F)c2)cs1	-6%[57.5 µM]
COc1ccc(-n2nc([N+](=O)[O-])c(=NCCC3=CCCCC3)n2O)cc1	28µM*
O=C(OC(c1ccccc1)c1nccc2ccccc12)c1cc([N+](=O)[O-])cc([N+](=O)[O-])c1 (centres undefined)	16µM*
CCCCC/C=C\C/C=C\C/C=C\CCCCCCC(=O)NCCCC(=O)O	5%
COc1cc([C@@H]2c3cc4c(cc3[C@@H](O[C@@H]3O[C@H]5CO[C@@H](C)O[C@@H]5[C@@H](O)[C@H]3O)[C@@H]3COC(=O)[C@@H]23)OCO4)cc(OC)c1O	-3%
CC1=C2C(=COC(C)C2C)C(=O)C(C(=O)O)=C1O (centres undefined)	9%
SMILES	ERK EGF inh
C=C(COC)C1=CCC(C(=O)OC)(C(=O)OC)[C@@H](C[N+](=O)[O-])c2ccccc21	-11%
CC(C)OC(=O)c1cc2c(OC[C@@H](O)CNC(C)(C)C)cccc2[nH]1	-8%
CN(C)C(CNc1ncnc2sc3c(c12)CCCCC3)c1ccco1 (centres undefined)	-5%
CCn1c(SCC#N)nc2ccccc2c1=O	8%[57.5 µM]
CNc1nc(-c2ccc(N(C)C)cc2)nc2ccccc12	30%
COC(=O)N1[C@H]2CC[C@@]3(C)C=C(C)O[C@]1(C)C3c1ccccc12	-13%
COc1ccc(C)cc1N1C(=N)/C(=C2/Nc3ccccc3S2)C(c2ccccc2)C1=O (centres undefined)	20µM*
Cc1ccc(-c2csc(NC(=O)c3cc([N+](=O)[O-])ccc3N3CCOCC3)n2)cc1	-5%
O=C(Nc1cccc(F)c1)N1CC[C@@]2(CCCNC2)C1	7%
COCCn1c(=O)c(-c2cc(F)cc(F)c2)nc2cnc(Oc3cccc(Cl)c3)nc21	-17%
CN(C)c1ccc(-c2cc(NCc3cccnc3)ncn2)cc1	13%
CN(C)/C=C1/C(=O)N(c2ccc([N+](=O)[O-])cc2)N=C1c1ccccc1	-6%
COc1ccc(N2C(=O)/C(=C/N(C)C)NC2=S)cc1	2%[57.5 µM]
COc1ccc2nc3cc(Cl)ccc3c(Nc3cc(C(C)C)c(O)cc3C)c2c1	18µM*
COc1ccc(C2c3c(ncn(CCCO)c3=N)Oc3ccc4ccccc4c32)cc1 (centres undefined)	40µM*
Cc1cc(N/N=C2\CC(C)CC(C)(C)C2)nc2ccccc12 (centres undefined)	-5%
CCCn1c(-c2ccc(F)cc2)nc2c(NCCCN(CCO)CCO)nc(C)nc21	2%
Cc1ccc(NC(=O)CC(=O)c2ccc([N+](=O)[O-])cc2)cc1S(=O)(=O)Nc1cccc(Cl)c1	18%
COc1cccc(NCc2cc(=O)oc3cc(-c4ccccc4)c(O)cc23)c1	28µM*
OC(COc1ccc(CNCCc2ccc(C(F)(F)F)cc2)cc1)CN1CCCCC1 (centres undefined)	-3%
CCCCCCCC1=Cc2ccc(F)cc2C(C(C(C)=O)C(=O)OC)N1C(=O)OC (centres undefined)	-5%
C/C=C(\C)C(=O)O[C@H]1C[C@@]2(C)CCC(C(C)C)C2(O)CC[C@@]1(C)O (some centres undefined)	5%
COC(=O)[C@@H](O)CC[C@@H](C)Cc1c(OC)c(OC)c(C)c(OC)c1OC	3%
COC(=O)[C@@H]1C[C@H]1[C@@H](NC(=O)c1ccc(Br)cc1)c1ccccc1	7%
Cc1c(CC(C)(C)C(=O)O)n(Cc2ccc(Cl)cc2)c2ccc(F)cc12	-3%
SMILES	ERK EGF inh
Cn1cccc1/C=N/N1CCN(c2ccccn2)CC1	30%
O=c1c2ccccc2oc2cc(O)c(C3COCC(CO)C(O)C(O)C3O)c(O)c12 (centres undefined)	8%
COc1cccc([C@@H]2Oc3ccc(OC)cc3[C@H](O)[C@H]2O)c1	-8%
Cc1cc(=O)cc2oc3cc(N)c(-c4c(C)cc(O)cc4O)c(C)c3nc1-2	2%
CN(C(=O)COc1ccccc1C(=O)NCCOc1ccccc1)c1ccccc1	32µM*
CC(C)C[C@@H](CC(=O)N[C@@H](CCC(=O)O)CC(=O)O)NC(=O)[C@@H]1CCCC[C@H]1NC(=O)C[C@H](CCCN)NC(=O)C[C@H](Cc1ccccc1)NC(=O)[C@@H]1CCCC[C@H]1N	-12%
COc1ccc(-n2nc([N+](=O)[O-])c(=NCc3cccnc3)n2O)cc1	-5%
C[C@H]1[C@H](NC(=O)/C(=N/OC(C)(C)C(=O)O)c2csc(N)n2)C(=O)N1S(=O)(=O)O (stereo in doubt)	5%[25.7 µM]
C=CCC(C)(O)c1ccsc1 (centres undefined)	-12%
CCN1C(=O)/C(=C2/C=Cc3ccccc3N2CC)SC1=S	16µM*
Cc1ccccc1C(=O)Nc1c(-c2cccs2)c(=O)c2ccccc2n1C	-1%[57.5 µM]
CC(C)C[C@@H](CC(=O)N[C@@H](CCCN)CC(=O)N[C@@H]1CCCC[C@H]1C(=O)N[C@H](CC(=O)N[C@@H](CCC(=O)O)CC(=O)O)Cc1c[nH]c2ccccc12)NC(=O)[C@@H]1CNCC[C@H]1N	4%
CCCCNc1nc(C)nc2c1nc(-c1ccccc1)n2CCCN(CC)CC	0%
CCCCCCCCCCCCCCCC(=O)NCC(COP(=O)([O-])OCC[N+](C)(C)C)OCC (centres undefined)	25µM*
N#C/C(=C\c1ccc(-c2ccccc2)cc1)c1nc(-c2ccco2)cs1	6%
COC(=O)[C@@]1(Cc2ccccc2)[C@H]2c3cc(C(=O)N(C)C)n(CCO)c3C[C@H]2CN1C(=O)c1ccccc1	8%
O=c1c(-c2ccccc2)nc2cnc(N3CCNCC3)nc2n1Cc1cccs1	24%
